Calls of active or inactive are those of the source. Calls follow the shape of the full dose curve.

The conditions of the test: Ebola virus entry assay, blue channel imaging.
For `CN(C)CCOc1ccc(/C(=C(/CCCl)c2ccccc2)c2ccccc2)cc1`, the AC50 was 1.37 µM (active).
On the same count and under the same terms, the same measure for `CC[C@H]1OC(=O)[C@H](C)[C@@H](O[C@H]2C[C@@](C)(OC)[C@@H](O)[C@H](C)O2)[C@H](C)[C@@H](O[C@@H]2O[C@H](C)C[C@H](N(C)C)[C@@H]2O)[C@](C)(O)C[C@@H](C)CN(C)[C@H](C)[C@@H](O)[C@]1(C)O`: 4.32 µM (active).
`Cc1nnc(C(C)C)n1C1C[C@H]2CC[C@@H](C1)N2CC[C@H](NC(=O)C1CCC(F)(F)CC1)c1ccccc1` (stereo not given in full): the result was inactive.
`COC1=CC(=O)C[C@@H](C)[C@]12Oc1c(Cl)c(OC)cc(OC)c1C2=O`: the molecule was called inactive.
Regarding `CC[C@]1(O)C[C@@H]2CN(CCc3c([nH]c4ccccc34)[C@@](C(=O)OC)(c3cc4c(cc3OC)N(C)[C@H]3[C@@](O)(C(=O)OC)[C@H](OC(C)=O)[C@]5(CC)C=CCN6CC[C@]43[C@@H]65)C2)C1`, the AC50 was 0.137 µM (active).
In the case of `CO[C@H]1C[C@@H]2CC[C@@H](C)[C@@](O)(O2)C(=O)C(=O)N2CCCC[C@@H]2C(=O)O[C@H]([C@H](C)C[C@@H]2CC[C@H](OCCO)[C@H](OC)C2)CC(=O)[C@H](C)C=C(C)[C@@H](O)[C@@H](OC)C(=O)[C@H](C)C[C@H](C)C=CC=CC=C1C`, the result was inactive.
On to `CCCCc1oc2ccc(NS(C)(=O)=O)cc2c1C(=O)c1ccc(OCCCN(CCCC)CCCC)cc1`, for which the AC50 is 4.85 µM (active).
On the same count and under the same terms, next, `CCN(CC)CCNC(=O)c1c(C)[nH]c(/C=C2\C(=O)Nc3ccc(F)cc32)c1C`: 3.06 µM (active); `CC[C@]1(O)C[C@H]2CN(CCc3c([nH]c4ccccc34)[C@@](C(=O)OC)(c3cc4c(cc3OC)N(C=O)[C@H]3[C@@](O)(C(=O)OC)[C@H](OC(C)=O)[C@]5(CC)C=CCN6CC[C@]43[C@@H]65)C2)C1`: 0.153 µM (active); `COc1cccc2c1C(=O)c1c(O)c3c(c(O)c1C2=O)C[C@@](O)(C(C)=O)C[C@H]3O[C@H]1C[C@H](N)[C@H](O)[C@H](C)O1`: 3.43 µM (active).
Same read-out and setting: next, `CCC1=C[C@@H]2CN(C1)Cc1c([nH]c3ccccc13)[C@@](C(=O)OC)(c1cc3c(cc1OC)N(C)[C@H]1[C@@](O)(C(=O)OC)[C@H](OC(C)=O)[C@]4(CC)C=CCN5CC[C@]31[C@@H]54)C2`: 0.153 µM (active).
Consider `CN1CCN(CCCN2c3ccccc3Sc3ccc(C(F)(F)F)cc32)CC1`, for which the AC50 is 9.68 µM (active).
In the case of `NCCCC(O)(P(=O)(O)O)P(=O)(O)O`, the call was inactive.
In the case of `COC(=O)Nc1nc2ccc(C(=O)c3cccs3)cc2[nH]1`, the AC50 is 0.611 µM (active).
Take `CO[C@H]1C[C@@H]2CC[C@@H](C)[C@@](O)(O2)C(=O)C(=O)N2CCCC[C@@H]2C(=O)O[C@H]([C@@H](C)C[C@@H]2CC[C@H](O)[C@H](OC)C2)CC(=O)[C@H](C)C=C(C)[C@@H](O)[C@@H](OC)C(=O)[C@H](C)C[C@H](C)C=CC=CC=C1C`: the molecule was called inactive.
`C[C@@H]1O[C@@H](O[C@H]2CC[C@@]3(C)[C@H](CC[C@@H]4[C@H]3C[C@@H](O)[C@]3(C)[C@@H](C5=CC(=O)OC5)CC[C@]43O)C2)C[C@H](O)[C@@H]1O[C@H]1C[C@H](O)[C@H](O[C@H]2C[C@H](O)[C@@H](O)[C@@H](C)O2)[C@H](C)O1` (stereo in doubt): the outcome was inactive.
Turning to `CCCNCC(O)COc1ccccc1C(=O)CCc1ccccc1` (stereo not given), the AC50 is 9.68 µM (active).
In the case of `COC(=O)Nc1nc2ccc(C(=O)c3ccccc3)cc2[nH]1`, the call was inactive.
Still for that read-out and setting: the same measure for `CCCSc1ccc2nc(NC(=O)OC)[nH]c2c1`: “inactive”.
For `CC[C@H]1OC(=O)[C@H](C)[C@@H](O[C@H]2C[C@@](C)(OC)[C@@H](O)[C@H](C)O2)C(C)[C@@H](O[C@@H]2O[C@H](C)C[C@H](N(C)C)[C@@H]2O)[C@](C)(OC)C[C@@H](C)C(=O)[C@H](C)[C@@H](O)[C@]1(C)O` (stereo not given in full), the AC50 is 6.85 µM (active).

For the origin of these results see PubChem BioAssay AID1117306 (National Center for Advancing Translational Sciences (NCATS), 2015).
